# Mtb betalactam: beta-lactam sensitization of Mtb H37Rv | M. tuberculosis H37Rv growth with meropenem, percent inhibition | inhibition, % at 25 µM | 330,000 compounds, 0.27% hits; call rule not given here;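 also: growth measured after seven days incubation then overnight dye step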
# ugtP null kill: kills S. aureus RN4220 lacking UgtP. S. aureus RN4220 ugtP deletion, OD600 growth, 16 h. growth inhibition, % (concentration not given with the values). 330,000 compounds, 0.54% hits; in the data active = growth inhibition above about 68%
# Sa RN4220 lethal: S. aureus RN4220 growth inhibition | OD600, 16 h | inhibition, % (no concentration beside the values) | 330,000 compounds, 0.33% hits | AID 1259311; in the data active = inhibition above about 85%
# PfHsp40 yeast: compounds rescuing yeast from Plasmodium falciparum HSP40 toxicity | S. cerevisiae expressing PfHsp40, growth rescue, ATP luminescence | growth rescue, % at 12.5 µM | 340,000 compounds, 0.68% hits; in the data active = growth rescue above about 28%, passing the limit was not always enough; inconclusive = no clear call, values can overlap the other calls;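 also: yeast W303a lacking pdr1 and pdr3 grown in galactose medium; growth measured after three days at 30 °C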
# Mtb BioA inh: inhibitors of Mycobacterium tuberculosis BioA enzyme; 360,000 compounds, 0.096% hits; purified M. tuberculosis BioA enzyme, plate reader; inhibition, % at 9.99 µM; in the data active = inhibition above about 40%; inconclusive = no clear call, values can overlap the other calls
# A number is an active result; i = inactive; ? = inconclusive; nt = no result given. An excerpt weighted towards active compounds, which were near 0.9% of everything screened.
SMILES,Mtb betalactam,ugtP null kill,Sa RN4220 lethal,PfHsp40 yeast,Mtb BioA inh
Fc1ccccc1COc1ccc(Br)cc1CNCc1cccnc1,i,i,i,i,i
Cc1ccnc(SCC(=O)N2CCN(c3ccccc3)CC2)n1,i,i,i,i,i
COc1cc(-c2ccc(=O)[nH]n2)ccc1OC(F)F,i,i,i,42.7,i
Cn1nnnc1SCC1=C(C(=O)O)N2C(=O)C(NC(=O)C3CC3c3ccccc3)C2SC1 (stereo not given),i,100,100,i,nt
CCN1CC2C3C(=O)N(C)C(=O)C3[C@](C)(C1=O)N2C(=O)c1ccccc1 (stereo not given in full),nt,i,i,nt,nt
O=C(O)CN1C(=O)/C(=C\c2cc(Br)ccc2OCc2ccccc2F)SC1=S,?,i,i,i,i
Cc1ccc(/C=C(\C#N)C(=O)NCC2CCCO2)o1 (stereo not given),i,i,i,?,i
C=C1C2CCC3C(OC(C)=O)[C@@]2(CC(O)[C@@]2(O)C1CC(O)C2(C)C)C[C@@]3(C)O (stereo not given in full),nt,i,i,nt,nt
O=C(O)c1cc(-c2ccc3c(c2)OCO3)nc2ccccc12,i,i,i,i,i
COc1cc(C=C[N+](=O)[O-])ccc1O,nt,i,i,nt,nt
CCC(C)C1CN(C(C)CN2CCCC2CN2C(N)=NCC2Cc2ccccc2)C(=N)N1CCCC1CCCC1 (stereo not given),nt,100,100,nt,nt
CC1CCC(=O)N(CC(C)CSc2ccc(Br)cc2)CC1 (stereo not given),nt,i,i,nt,nt
Cc1cccnc1NC(=O)c1cccc(S(=O)(=O)N2CCCc3ccccc32)c1,i,i,i,i,i
CCC(C)C(C(=O)NCCCCCCCCCCC(=O)N1CCN(C(=O)OC(C)(C)C)CC1)n1cc(CCCCCNC(=O)OC(C)(C)C)nn1 (stereo not given),nt,i,i,nt,nt
COc1nc(Nc2nc3ccccc3c(=O)[nH]2)nc2ccc(C)cc12,i,100,100,i,i
CCOC(=O)c1cn(C2CC2)c2c(F)c(F)c(F)cc2c1=O,i,i,i,i,nt
O=C(COc1ccc2ccccc2c1)Nc1nccs1,i,i,i,i,nt
Cc1ccc(C2C3C(=O)N(C)C(=O)C3[C@]3(C)C(=O)N(Cc4ccccn4)CC(=O)N23)o1 (stereo not given in full),nt,i,i,nt,nt
O=c1c2ccccc2nc(COc2ccccc2)n1N=Cc1ccc(O)c(O)c1,nt,i,i,nt,nt
CCOc1cccc(N2C(=O)CC(N(CCc3ccc(OC)c(OC)c3)C(=O)CC)C2=O)c1 (stereo not given),i,i,i,i,i
CC1=CC2=NC(=O)/C(=C\c3cc(C)n(-c4ccccc4)c3C)C(=N)N2O1,i,i,i,i,i
CCCCOc1ccc(C2=CSC3=NCCN23)cc1[N+](=O)[O-],i,i,i,i,i
CC(C)(C)OC(=O)C[C@@H]1C/C=C\C[C@@H](CC(=O)NCCO)C(=O)N2CCC[C@H]2COC1=O,i,nt,nt,i,i
Cc1ccc2oc3c(c(=O)c2c1)C(c1cccs1)N(CCCN(C)C)C3=O (stereo not given),i,i,i,i,59
Cc1c2cc[n+](CCN3CCCCC3)cc2c(C)c2c1[nH]c1ccc(O)cc12,nt,nt,nt,52.9,nt
SMILES,Mtb betalactam,ugtP null kill,Sa RN4220 lethal,PfHsp40 yeast,Mtb BioA inh
O=C(NNC(=S)NC(=O)c1ccccc1)c1cccnc1,i,i,i,i,i
CCOc1cc(/C=N/NC(N)=S)cc(Br)c1OCc1ccccc1C,i,nt,nt,83,i
O=S(=O)(c1ccc(Cl)cc1)N1CCC2(CC1)OCCN2S(=O)(=O)c1cccs1,nt,i,i,55,nt
C=CCOC(=O)C1=CC(c2cn(C(C)=O)c3ccccc23)CC(OCc2ccc(CO)cc2)O1 (stereo not given),nt,i,i,nt,nt
CC1CCCN(Cc2c(C(=O)N3CCc4ccccc4C3)nc3ccc(Cl)cn23)C1 (stereo not given),i,i,i,55,i
CCOC(=O)C1C2COc3ccc(C)cc3C2N2C(=O)c3cc(F)c(F)cc3NC(=O)[C@@]12C (stereo not given in full),nt,i,i,nt,nt
CCOC(=O)[C@]12Cc3cc(N(C)C)ccc3C1N(Cc1ccccc1)C(=O)c1ccccc12 (stereo not given in full),nt,i,i,nt,nt
CCOc1ccc(/C=C2/SC(=O)NC2=S)cc1,i,100,i,i,i
CCOC(=O)/C(=N/Nc1ccc(Br)cc1)N1CC(C)OC(C)C1 (stereo not given),nt,i,i,36,nt
Cc1ccc(S(=O)(=O)N2C(c3ccc(C(C)C)cc3)CC=C(C(=O)O)C2c2ccccc2)cc1 (stereo not given),nt,i,i,nt,nt
O=C1c2ccccc2NC(c2ccc(-c3cccc(F)c3)o2)N1O (stereo not given),i,i,i,108.7,i
Cc1ccc2c(c1)N(C)/C(=C/c1cccc[n+]1C)S2,i,101,i,i,i
O=C(O)CN1C(=O)/C(=C\c2cn(-c3ccccc3)nc2-c2ccccc2)SC1=S,i,nt,nt,i,i
O=C(CC(Sc1ccc(Br)cc1)C(=O)O)c1ccc(F)cc1 (stereo not given),i,92,i,i,i
O=C1c2ccccc2NC(c2ccc(-c3ccccc3F)o2)N1O (stereo not given),i,i,i,119.8,i
CCOc1ccc(N2C(=O)NC(=O)C(=Cc3ccc(N4CCCCC4)o3)C2=O)cc1,nt,i,i,nt,nt
Cc1ccc(NS(=O)(=O)c2ccc3c(c2)n(C)c(=O)n3C)c(C)c1,i,i,i,i,i
CC(C)(C)OC(=O)NCCCCCNC(=O)c1nc[nH]c1C(=O)NCc1ccc(CNC(=O)OC(C)(C)C)cc1,i,i,i,i,i
Cc1cc(NS(=O)(=O)c2ccc(NC(=O)CSc3nnc(-c4ccco4)n3Cc3ccco3)cc2)nc(C)n1,?,i,i,54,nt
O=c1c2cc(F)ccc2sn1-c1ccc(F)cc1,i,nt,nt,76.4,i
Cc1ccc(S(=O)(=O)N2CCC3(CC2)OCCN3S(=O)(=O)c2cccs2)cc1,i,i,i,i,i
CCCOc1ccc2oc(=O)c3c(c2c1)CCCN3C(=O)CN1CCc2ccccc2C1,i,85.8,i,i,i
CCOC(=O)N1C(=O)C2(CCCCC2)N(c2ccccc2Cl)C1=S,i,i,i,284,nt
CC(=O)N1c2ccc(F)c(F)c2CC1C (stereo not given),nt,i,i,nt,nt
O=C(CSc1ccccc1)Nc1cc(S(=O)(=O)N2CCOCC2)ccc1N1CCOCC1,i,i,i,59,nt
SMILES,Mtb betalactam,ugtP null kill,Sa RN4220 lethal,PfHsp40 yeast,Mtb BioA inh
S=C1NC[C@H](CC2CCCCC2)N1CC1CCCCC1,i,nt,nt,98,i
C#CCNC(=O)C1=CC(C2CC2)CC(OCCCCO)O1 (stereo not given),nt,i,i,nt,nt
Oc1ccc(-c2cccc(-c3ccc(O)cc3)n2)cc1,i,99,98,i,nt
O=C(O)c1ccccc1NS(=O)(=O)c1cccc(C(F)(F)F)c1,i,i,i,i,i
CCC[C@@H](CN1CCC[C@H]1CN1C(N)=NC[C@H]1CC(C)C)N1C[C@@H](Cc2ccccc2)N(CCCC2CCCC2)C1=N,i,101,100,i,i
Cc1cc(C)cc(NC(=O)CSc2nc3[nH]c(=O)cc(O)c3s2)c1,i,i,i,38,i
